Results taken from PubChem BioAssay (Tox21).
Inconclusive results are not listed. Activity calls are given as the source filed them. Unless noted, calls come from the whole dose curve; as a rule, active = well fitted curve in the direction sought with a large enough effect in the repeat runs; inconclusive = weak or mixed curves; inactive = no such curve, though single readings can be large; an effect the other way counts as inactive or inconclusive.

Legend:
[1] = qHTS assay for small molecule agonists of the p53 signaling pathway (AID 651631; calls by dose curve; note: nearly all actives have a fitted effect of over 15% in size; note: potency is the fitted concentration of half-maximal effect)
How it was run: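 Agonist mode screen using a stably integrated beta-lactamase gene under p53 response elements in HCT-116 cells. Compound exposure lasts 16 h at 37 °C; fluorescence intensity is measured following 2 h FRET substrate loading.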

[2] = qHTS assay for small molecules that induce genotoxicity in human embryonic kidney cells expressing luciferase-tagged ATAD5 (AID 651632); note: nearly all actives have a fitted effect of over 15% in size; note: potency is the fitted concentration of half-maximal effect
How it was run: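 Concentration-response screen for ATAD5 upregulation in HEK293T luciferase reporter cells; 16 hr treatment at 37C, then luminescence after 30 min with Amplite at room temperature.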

[3] = qHTS assay for small molecule agonists of the p53 signaling pathway - cell viability (AID 651633; calls by dose curve;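 note: p53RE-bla HCT reporter cells with a stable beta-lactamase p53 reporter; series mostly up to about 83 µM; nearly all actives have a fitted effect of over 30% in size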)
How it was run: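 Viability counter-read: CellTiter-Glo luminescence (30 min, room temperature) in the same p53RE-bla plates. These plates had been exposed to compounds for 16 h at 37 C.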

[4] = qHTS assay for small molecules that induce genotoxicity in human embryonic kidney cells expressing luciferase-tagged ATAD5 - cell viability (AID 651634; calls by dose curve; note: nearly all actives have a fitted effect of over 25% in size; note: potency is the fitted concentration of half-maximal effect)
How it was run: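 15.5 hr compound or vehicle exposure of HEK293T cells expressing luciferase-tagged ATAD5 at 37C; live-cell protease activity is read by fluorescence after 30 min of CellTiter-Fluor.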

[5] = qHTS assay for small molecule disruptors of the mitochondrial membrane potential - cell viability (AID 720634; calls by dose curve; note: nearly all actives have a fitted effect of over 20% in size; note: potency is the fitted concentration of half-maximal effect)
How it was run: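 In this qHTS format, HepG2 cells plated overnight were pinned with compound, incubated 1 hr, and assayed for ATP luminescence with CellTiter-Glo after m-MPI dye addition.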

[6] = qHTS assay for small molecule disruptors of the mitochondrial membrane potential (AID 720635); note: potency is the fitted concentration of half-maximal effect
How it was run: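 Mitochondrial membrane potential tracked with Mito-MPS dye, red aggregates (ex 540/em 590 nm) against green monomers (ex 490/em 535 nm). Compound treatment 1 hr at 37C, dye 30 min in HepG2.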

[7] = qHTS assay to test for compound auto fluorescence at 590 nm (red) in HepG2 cells (AID 720674)
How it was run: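 We screened compounds on adherent HepG2 cells, incubating them for an hour at 37 C in 5% CO2 before reading emission at 590 nm under 540 nm excitation; values reflect equivalence to Rose Bengal sodium fluorescence.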

[8] = qHTS assay to test for compound auto fluorescence at 535 nm (green) in HepG2 cells (AID 720675)
[9] = qHTS assay to test for compound auto fluorescence at 460 nm (blue) in HEK293 cells (AID 720678)
How it was run: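 Intrinsic compound fluorescence is recorded in live HEK293 cultures after overnight incubation at 37C, 5% CO2, using excitation 405 nm and emission 460 nm. Values are referenced to triamterene.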

[10] = qHTS assay to test for compound auto fluorescence at 535 nm (green) in HEK293 cells (AID 720680)
[11] = qHTS assay to test for compound auto fluorescence at 460 nm (blue) in HEK293 cell free culture (AID 720681)
How it was run: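 Blue fluorescence (Ex 405/Em 460 nm, triamterene-equivalent) was read immediately after pin transfer of compound or DMSO into medium (DMEM, 10% FBS) without cells.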

[12] = qHTS assay to test for compound auto fluorescence at 535 nm (green) in HEK293 cell free culture (AID 720682)
How it was run: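 No cells present: wells hold DMEM supplemented with 10% FBS, into which compound or vehicle is pinned. Green emission is then recorded (485 nm excitation, 535 nm emission) and scaled to fluorescein.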

[13] = qHTS assay to test for compound auto fluorescence at 590 nm (red) in HEK293 cell free culture (AID 720683)
How it was run: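 Red-channel autofluorescence of compounds in culture medium (DMEM, 10% FBS), no cells, measured at 540/590 nm. Rose Bengal sodium is the reference fluorophore for equivalence.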

[14] = qHTS assay to test for compound auto fluorescence at 460 nm (blue) in HepG2 cell free culture (AID 720685)
How it was run: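 Cell-free plates of MEM plus 10% FBS received 23 nL compound or DMSO vehicle; blue-channel (405/460 nm) intensity scored against triamterene as reference fluorophore.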

[15] = qHTS assay to test for compound auto fluorescence at 535 nm (green) in HepG2 cell free culture (AID 720686)
[16] = qHTS assay to test for compound auto fluorescence at 460 nm (blue) in HepG2 cells (AID 720687)
How it was run: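 Blue-channel autofluorescence (Ex/Em 405/460 nm, triamterene-equivalent) was measured after 1 hr compound exposure at 37 C, 5% CO2. Cells were HepG2, plated overnight at 37 C in MEM plus 10% FBS.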

[17] = target: Glucocorticoid receptor (Homo sapiens) (UniProt P04150); experiment: qHTS assay to identify small molecule agonists of the glucocorticoid receptor (GR) signaling pathway (AID 720691; active = well fitted activation curve with a large enough effect in the signal ratio in the repeat runs, not every such curve was filed as active; the % refers to the signal ratio)
How it was run: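 Measures GR pathway activation through a GRE-beta-lactamase reporter stably integrated in HeLa cells, with 18 h compound treatment at 37 C and fluorescence detection using a FRET substrate.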

[18] = target: Glucocorticoid receptor (Homo sapiens) (UniProt P04150); experiment: qHTS assay to identify small molecule antagonists of the glucocorticoid receptor (GR) signaling pathway (AID 720692; active = well fitted inhibition curve with a large enough effect in the signal ratio in the repeat runs, not every such curve was filed as active; the % refers to the signal ratio)
How it was run: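 Tox21 10K library screened in concentration-response for blockade of dexamethasone (5 nM final)-induced GRE-bla reporter activity in HeLa cells; 18 h treatment, fluorescence read.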

[19] = qHTS assay to test for compound auto fluorescence at 590 nm (red) in HEK293 cells (AID 720679)
How it was run: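 Red autofluorescence, HEK293 cells: 2,000 cells/well; attach 4-5 hr 37C; add 23 nL cpd or DMSO; incubate o/n 37C 5% CO2; read Ex540/Em590; Rose Bengal sodium reference.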

[20] = qHTS assay to test for compound auto fluorescence at 590 nm (red) in HepG2 cell free culture (AID 720684)
How it was run: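 Cell-free; medium MEM + 10% FBS; compound or DMSO added by pintool; read Ex 540/Em 590 nm; Rose Bengal sodium as red reference fluorophore.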
% is set by controls: 0 for no effect and ±100 for the full control effect.

Glucocorticoid receptor (Homo sapiens), sequence (P04150 whole entry, looked up): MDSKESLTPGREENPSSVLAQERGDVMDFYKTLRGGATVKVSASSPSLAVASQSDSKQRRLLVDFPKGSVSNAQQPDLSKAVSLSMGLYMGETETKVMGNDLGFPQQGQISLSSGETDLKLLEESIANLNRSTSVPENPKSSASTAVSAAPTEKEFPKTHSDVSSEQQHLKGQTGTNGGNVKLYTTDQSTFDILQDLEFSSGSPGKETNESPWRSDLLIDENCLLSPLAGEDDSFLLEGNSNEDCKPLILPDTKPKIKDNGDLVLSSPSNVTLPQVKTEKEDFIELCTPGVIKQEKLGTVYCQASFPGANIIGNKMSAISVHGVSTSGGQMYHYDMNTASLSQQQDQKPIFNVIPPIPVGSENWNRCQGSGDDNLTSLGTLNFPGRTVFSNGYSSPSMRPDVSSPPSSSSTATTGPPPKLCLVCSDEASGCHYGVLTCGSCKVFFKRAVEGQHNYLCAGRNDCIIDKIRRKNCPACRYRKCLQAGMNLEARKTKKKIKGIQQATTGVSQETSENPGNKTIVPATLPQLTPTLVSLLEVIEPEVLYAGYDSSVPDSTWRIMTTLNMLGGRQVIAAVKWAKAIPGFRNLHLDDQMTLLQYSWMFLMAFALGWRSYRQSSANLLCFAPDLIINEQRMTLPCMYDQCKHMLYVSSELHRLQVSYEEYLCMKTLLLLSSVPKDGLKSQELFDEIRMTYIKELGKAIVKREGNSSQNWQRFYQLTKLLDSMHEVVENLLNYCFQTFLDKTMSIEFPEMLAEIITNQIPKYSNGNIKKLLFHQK

CC(CCC(=O)O)C(=O)O (stereo unspecified)
inactive: Potency [1] | Potency [2] | Potency [3] | Potency [4] | Potency [5] | Potency [6] | outcome [7] | outcome [8] | Potency [9] | outcome [10] | Potency [11] | outcome [12] | outcome [13] | Potency [14] | outcome [15] | Potency [16] | Potency [17] | Potency [18]

CCC1CO1 (stereo unspecified)
inactive: Potency [1] | Potency [2] | Potency [3] | Potency [4] | Potency [5] | Potency [6] | outcome [8] | Potency [9] | outcome [19] | outcome [10] | Potency [11] | outcome [12] | outcome [13] | outcome [20] | Potency [14] | outcome [15] | Potency [16] | Potency [18]

CC(=O)OCCN(CCOC(C)=O)c1ccc(N=Nc2ccc([N+](=O)[O-])cc2C#N)cc1
inactive: Potency [1] | Potency [2] | Potency [3] | outcome [7] | outcome [8] | Potency [9] | outcome [19] | outcome [10] | outcome [12] | outcome [13] | Potency [14] | outcome [15] | Potency [16] | Potency [17]
active: Potency [4] 61.1 µM | Potency [6] 6.86 µM

CN1C(=O)N(c2ccccc2Br)Cc2cnc(Nc3ccc4c(c3)OCC(CO)O4)nc21 (stereo unspecified)
inactive: Potency [2] | outcome [7] | outcome [8] | Potency [9] | outcome [19] | outcome [10] | Potency [11] | outcome [12] | outcome [13] | outcome [20] | Potency [14] | outcome [15] | Potency [16]
active: Potency [1] 19.3 µM | Potency [4] 54.5 µM | Potency [5] 48.6 µM | Potency [6] 24.3 µM

O=C(CCc1ccc(O)cc1)c1c(O)cc(O)cc1O
active: Potency [1] 70.1 µM | Potency [6] 3.13 µM
inactive: Potency [2] | Potency [3] | outcome [8] | Potency [9] | outcome [19] | outcome [10] | Potency [11] | outcome [12] | outcome [13] | Potency [14] | outcome [15] | Potency [16]

CCOC(C)=O
inactive: Potency [1] | Potency [2] | Potency [3] | Potency [4] | Potency [5] | outcome [7] | outcome [8] | outcome [19] | outcome [10] | Potency [11] | outcome [12] | outcome [13] | outcome [20] | Potency [14] | outcome [15] | Potency [16] | Potency [17] | Potency [18]

O=C(Cn1ccnc1[N+](=O)[O-])NCCO
inactive: Potency [1] | Potency [2] | Potency [3] | Potency [4] | Potency [5] | outcome [8] | outcome [19] | Potency [11] | outcome [12] | outcome [13] | outcome [20] | Potency [14] | outcome [15] | Potency [16]

CCC(OCCCOC)OC(C)=O (stereo unspecified)
inactive: Potency [1] | Potency [2] | Potency [3] | Potency [4] | Potency [5] | outcome [7] | outcome [8] | Potency [9] | outcome [10] | Potency [11] | outcome [12] | outcome [13] | Potency [14] | outcome [15] | Potency [16] | Potency [18]

CCC1NC(=O)c2cc(S(N)(=O)=O)c(Cl)cc2N1 (stereo unspecified)
inactive: Potency [1] | Potency [3] | Potency [4] | Potency [5] | fluorescence, % of fluorescein control [8] 0.161% [at 18.6 µM] | fluorescence, % of triamterene [9] -0.286% [at 18.6 µM] | fluorescence, % of fluorescent control [19] -0.132% [at 18.6 µM] | fluorescence, % of fluorescein [10] -0.0959% [at 18.6 µM] | fluorescence, % of fluorescent control [11] -0.0955% [at 18.6 µM] | activity change [12] -0.178% [at 18.6 µM] | fluorescence, % of fluorescent control [13] -0.121% [at 18.6 µM] | fluorescence, % of Rose Bengal [20] -0.427% [at 18.6 µM] | fluorescence, % of fluorescent control [14] -0.0342% [at 18.6 µM] | fluorescence, % of fluorescein control [15] 0.0837% [at 18.6 µM] | fluorescence, % of fluorescent control [16] -0.0496% [at 18.6 µM] | Potency [17] | Potency [18]

c1cc(N(CC2CO2)CC2CO2)ccc1Cc1ccc(N(CC2CO2)CC2CO2)cc1 (stereo unspecified)
active: Potency [1] 24.3 µM | Potency [2] 15.4 µM | Potency [5] 48.6 µM | Potency [6] 27.3 µM
inactive: Potency [3] | outcome [7] | outcome [8] | Potency [9] | outcome [19] | Potency [11] | outcome [12] | outcome [13] | Potency [14] | outcome [15] | Potency [16]

O=C1c2ccccc2C(=O)C1(O)O
inactive: Potency [2] | Potency [4] | outcome [7] | outcome [8] | outcome [19] | outcome [10] | Potency [11] | outcome [12] | outcome [13] | outcome [20] | Potency [14] | outcome [15] | Potency [16] | Potency [17]
active: Potency [1] 27.4 µM | Potency [6] 24.5 µM

CC(C)C(O)(c1ccc(OC(F)(F)F)cc1)c1cncnc1 (stereo unspecified)
inactive: Potency [1] | Potency [3] | Potency [4] | Potency [5] | outcome [7] | outcome [8] | Potency [9] | outcome [19] | outcome [10] | Potency [11] | outcome [12] | outcome [13] | Potency [14] | outcome [15] | Potency [16] | Potency [17]

O=[N+]([O-])c1ccc(Nc2ccc(Nc3ccccc3)c(S(=O)(=O)O)c2)c([N+](=O)[O-])c1
inactive: Potency [1] | Potency [2] | Potency [3] | Potency [5] | outcome [7] | outcome [8] | Potency [9] | outcome [19] | outcome [10] | outcome [12] | outcome [13] | outcome [20] | Potency [14] | outcome [15] | Potency [16]

CC=C(Cl)Cl
inactive: Potency [1] | Potency [2] | Potency [3] | Potency [4] | Potency [5] | outcome [8] | Potency [9] | outcome [10] | Potency [11] | outcome [12] | outcome [13] | outcome [20] | Potency [14] | outcome [15] | Potency [16] | Potency [17]
